# Reference: article PMC4336329 (PLoS ONE, 2015)
# In all, about 310,000 compounds went through this assay and about 14,000 (4.5%) showed an effect of 50% or more. The effect is printed as a negative number. The list comes from a sample in which strong results are over-represented; it also holds similar structures and randomly drawn compounds.
# Biological target: human ether-à-go-go-related gene (hERG) potassium channel (human, UniProt Q12809)
# Test: primary screen, population patch clamp on CHO cells stably expressing hERG; higher = less effect of the substance
# 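Note: peak tail current of the secondary pulse compared with the same well before compound.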
# Sequence of human ether-à-go-go-related gene (hERG) potassium channel (Q12809 whole entry, looked up): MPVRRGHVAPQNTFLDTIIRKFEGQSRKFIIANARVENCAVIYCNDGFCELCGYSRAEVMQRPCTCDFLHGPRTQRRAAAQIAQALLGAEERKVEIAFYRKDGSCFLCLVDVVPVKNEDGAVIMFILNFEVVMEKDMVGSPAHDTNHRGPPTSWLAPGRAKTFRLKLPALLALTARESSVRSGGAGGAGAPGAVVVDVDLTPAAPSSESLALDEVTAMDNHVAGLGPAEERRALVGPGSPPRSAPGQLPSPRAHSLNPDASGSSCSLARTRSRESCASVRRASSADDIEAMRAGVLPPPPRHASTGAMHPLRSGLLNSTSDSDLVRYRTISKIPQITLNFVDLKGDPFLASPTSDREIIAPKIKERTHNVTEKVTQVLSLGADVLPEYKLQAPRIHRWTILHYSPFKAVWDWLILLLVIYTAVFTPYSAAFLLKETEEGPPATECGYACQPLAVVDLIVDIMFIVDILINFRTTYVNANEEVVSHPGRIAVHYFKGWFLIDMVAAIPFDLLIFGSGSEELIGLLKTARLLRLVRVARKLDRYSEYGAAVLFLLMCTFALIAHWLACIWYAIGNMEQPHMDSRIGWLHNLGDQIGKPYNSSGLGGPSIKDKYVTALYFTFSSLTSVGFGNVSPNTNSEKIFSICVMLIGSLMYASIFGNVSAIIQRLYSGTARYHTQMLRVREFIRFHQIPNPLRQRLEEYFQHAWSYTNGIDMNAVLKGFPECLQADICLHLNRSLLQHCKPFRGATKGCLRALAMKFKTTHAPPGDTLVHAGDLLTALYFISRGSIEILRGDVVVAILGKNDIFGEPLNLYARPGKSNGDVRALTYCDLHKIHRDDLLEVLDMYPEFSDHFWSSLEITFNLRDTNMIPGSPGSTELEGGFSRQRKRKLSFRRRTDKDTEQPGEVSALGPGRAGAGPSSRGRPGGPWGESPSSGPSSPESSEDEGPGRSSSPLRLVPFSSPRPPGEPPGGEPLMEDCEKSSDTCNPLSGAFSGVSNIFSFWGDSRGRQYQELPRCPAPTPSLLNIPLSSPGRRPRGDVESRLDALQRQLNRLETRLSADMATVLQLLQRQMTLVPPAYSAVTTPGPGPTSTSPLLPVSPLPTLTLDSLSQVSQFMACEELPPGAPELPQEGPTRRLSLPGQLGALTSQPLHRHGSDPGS
row,Compound,"hERG current change (%, negative = inhibition) at 10uM"
1,CCCC/C(O)=C1\C(=O)CC(C)(C)CC1=Nc1ccc(N)cc1,-11.4%
2,O=C(NNC1=Nc2cccc3cccc1c23)c1ccc(Br)cc1,4.78%
3,CCN(c1ccccc1)S(=O)(=O)c1ccc(C(=O)Nc2ccccn2)cc1,-8.37%
4,COc1ccccc1N1CCN(c2nc(C)cc(=O)[nH]2)CC1,11.6%
5,CC(=O)Nc1cc2c(cc1NC(=O)Cn1nc(-c3ccccc3)ccc1=O)OCCO2,11.9%
6,Cc1ccc2c(c1)N(C(=O)CCC(=O)NCCCN1CCC(Cc3ccccc3)CC1)CCO2,-77.1%
7,CN(c1ccc(C(=O)N2CCOCC2)cc1)S(=O)(=O)c1ccc(Cl)cc1,-34.2%
8,CCc1nnc(NC(=O)CCN2C(=O)/C(=C/c3cc(OC)c(OC)c(OC)c3)SC2=S)s1,8.4%
9,COCC(=O)Nc1cc(=O)n(C)c(=O)n1C,4.94%
10,O=S(=O)(Cc1ccccc1Cl)NCc1ccccc1,7.02%
11,O=C(Nc1ccc(-c2noc(-c3cccs3)n2)cc1)c1cccnc1,-3.79%
12,N#CC1(NC(=O)COC(=O)c2cc([N+](=O)[O-])ccc2N2CCOCC2)CCCCC1,-55.3%
13,COc1cc2c(cc1OC)CN(C(=O)COc1ccc(C)c(C)c1)CC2,-11.9%
14,CSc1nc(-c2ccc(Cl)cc2)c(C#N)c(=O)[nH]1,13.1%
15,O=C(CCC1CCCC1)Nc1ccon1,12.2%
16,Cc1cc(Nc2cccc(O)c2)c2ccccc2n1.Cl,-64.2%
17,Cc1cc2cc3c(C)cc(=O)oc3c(C)c2o1,19.8%
18,CCCOc1ccc(C(=O)ON=C2CCN(C)CC2)cc1.Cl,-9.07%
19,COC(=O)c1sccc1-n1cccc1C(=O)C(=O)N1CCOCC1,-78.3%
20,CCN(CC)CCCN1C(=O)C(=O)/C(=C(/O)c2ccc3c(c2)OCCO3)C1c1ccco1 (stereo not drawn),-6.06%
21,Cc1ccc(C)c2c1N(Cc1ccccc1)C(=O)C21OCCO1,-21.8%

row,Compound,"hERG current change (%, negative = inhibition) at 10uM"
1,CCn1cc(CN2CCC(C(=O)Nc3cccc(-c4cccc(Cl)c4)c3)CC2)c(C)n1,-78.9%
2,Cc1ccccc1C1NC(=S)NC2=C1C(=O)CC(C)(C)C2 (stereo not drawn),18.5%
3,CCOC(=O)CCCNC(=O)CCNC(=O)c1ccc(OCC(C)C)cc1,3.61%
4,O=C(CCC(=O)Nc1ccccc1)N/N=C/c1ccc2c(c1)OCO2,28.7%
5,COc1cccc(OCCn2cc(C=O)c3ccccc32)c1,15.2%
6,CCOC(=O)c1sc2nc(C)nc(NCc3ccccc3)c2c1C,9.35%
7,CC1C(=O)NN=C1C(=O)N/N=C/c1cccs1 (stereo not drawn),17.3%
8,CCOc1ccc(C(c2c(NC(=O)c3ccccc3)sc(C)c2C)N2CCN(CCO)CC2)cc1 (stereo not drawn),-21.1%
9,COc1ccc(/C=C(/NC(=O)c2ccccc2)C(=O)NCCN2CCOCC2)cc1OC,11.6%
10,O=C1CC2(CCCCC2)Oc2ccc(OCC(=O)N3CCOCC3)cc21,3.3%
11,O=C(Nc1ccccc1)OCCOc1ccccc1,-17.8%
12,O=C(NCCc1ccccc1)C1CCN(S(=O)(=O)c2ccc(-c3nn[nH]n3)cc2)CC1,-18.7%
13,CCOC(=O)C1CCN(CCC(=O)Nc2cccc(Cl)c2)CC1,-67.1%
14,O=C1C2CCCN2C(=O)N1CCN1CCN(CCO)CC1 (stereo not drawn),-5.52%
15,COC(=O)c1ccccc1NC(=O)CC(NCc1ccccc1)C(=O)O (stereo not drawn),-20.7%
16,COc1ccc(CC(=O)N2CCC(Nc3nc4ccccc4n3Cc3ccc(F)cc3)CC2)cc1,-71.7%
17,COc1ccc(S(=O)(=O)N(CC(=O)NCc2cccnc2)c2ccc(F)cc2)cc1OC,4.62%
18,Fc1ccc(Cn2nnnc2CN2CCN(C3CCCC3)CC2)cc1,-49.1%
19,CCOC(=O)C1CCN(C(=O)C(C)Oc2ccc(Br)cc2)CC1 (stereo not drawn),-16.1%
20,CC(C)(C)OC(=O)N[C@@H](CCCCNC(=O)OCc1ccccc1)c1nnc([C@H](CCCCNC(=O)OCc2ccccc2)NC(=O)OC(C)(C)C)o1,-22.6%
21,CN(C)c1cc[n+](CC(O)C[n+]2ccc(N(C)C)cc2)cc1.[O-][Cl+3]([O-])([O-])[O-],15.9%

row,Compound,"hERG current change (%, negative = inhibition) at 10uM"
1,O=C(NC1CCN(C(=O)c2cccs2)CC1)c1ccccc1,-19.3%
2,COc1ccc(CN2CCN(CCSc3ccc(C)cc3)CC2)c(OC)c1OC.O=C(O)C(=O)O,-58.5%
3,CC1CCN(C(=O)c2ccccc2NS(=O)(=O)c2ccccc2)CC1,8.52%
4,O=C1CCc2cc(S(=O)(=O)N3CCC(C(=O)NC4CCCCCCC4)CC3)ccc2N1,10.8%
5,N#Cc1ccc(C(=O)N2CCN(S(=O)(=O)c3ccc(Cl)s3)CC2)cc1,-49.9%
6,Cc1c(NC(=O)C2CC(c3ccc(F)cc3)=NO2)c(=O)n(-c2ccccc2)n1C (stereo not drawn),-3.93%
7,CN(CC(=O)Nc1ccc(F)c(F)c1F)C(=O)C1CCC1,9.13%
8,COC(=O)c1ccc2c(=O)n(Cc3ccc(C(=O)NCCCN4CCC(C)CC4)cc3)c(=S)[nH]c2c1,7.54%
9,CCN(CC)S(=O)(=O)c1ccc(NC(=O)CO/N=C(\N)c2ccccc2)cc1,-16.6%
10,COc1ccc(CN2CCN(C(C)C(=O)N(C)Cc3cccc(F)c3)CC2)cc1OC.O=C(O)C(=O)O (stereo not drawn),-61%
11,CC(C)=CCCC(C)NC(=O)NC1CCCCC1 (stereo not drawn),-3.64%
12,O=C(Oc1c(Br)cc([N+](=O)[O-])cc1Br)c1cccnc1,16.7%
13,CCCOc1ccc(/C=C2\SC(N)=NC2=O)cc1OC,3.66%
14,CC(=O)N/C(=C\c1ccccc1)C(=O)N1CCOCC1,20.1%
15,O=C(Cc1cccs1)N1CCC(c2nc3c(nnn3Cc3ccc(F)cc3)c(=O)[nH]2)CC1,-38.9%
16,COCCN=c1scc(C)n1/N=C/C1CC2C=CC1C2 (stereo not drawn),-55%
17,Cn1c(CCN2CCOCC2)nc2cc(NC(=O)COc3ccc([N+](=O)[O-])cc3)ccc21,-21.1%
18,CCN(CC)CCCCN1c2ccccc2Sc2ccccc21.Cl,-61.7%
19,S=c1[nH]nc(-c2ccc(Cl)cc2)n1/N=C/c1ccco1,14.3%
20,CCN(CC)CCNC(=O)Cn1c(C)cc2ccccc2c1=O,1.83%
21,COc1ccccc1N1CCN(Cc2ccc(OC)c(OC)c2OC)CC1,-35.8%

row,Compound,"hERG current change (%, negative = inhibition) at 10uM"
1,C#CCSc1cc(C(F)(F)F)nc(-c2ccccn2)n1,-62.9%
2,CCN(CC)C(=O)CSC1=C(C#N)C(c2ccco2)C(C(=O)OCCOC)=C(C)N1 (stereo not drawn),10.5%
3,COc1ccc(OC)c(S(=O)(=O)Nc2cccc(-c3ccc4nncn4n3)c2)c1,18.7%
4,CCN1CCN(C(=O)/C=C/c2ccc(OC)cc2)CC1,-19.1%
5,COc1ccc2c3n(nc2c1)CCN=C3c1ccc(C)cc1,-14.3%
6,Cc1ccc(C)c(NC(=O)CSc2nnc3n2CCCCC3)c1,11%
7,COc1ccc2c(CC(=O)OCC(=O)NC(N)=O)coc2c1,0.524%
8,Cc1ccc(S(=O)(=O)NCCC(=O)Nc2cc(S(=O)(=O)N(C)C)ccc2C)cc1C,-7.95%
9,CC1(C)CC(=O)C(C=NCCN2CCN(C3CC(=O)N(c4ccc(Br)cc4)C3=O)CC2)=C(O)C1 (stereo not drawn),-19.3%
10,O=C(/C=C/c1ccc2c(c1)OCO2)Nc1cc(S(=O)(=O)N2CCOCC2)ccc1N1CCOCC1,-55.9%
11,Cc1nc(SCC(=O)Nc2ccc(C)c(F)c2)c2oc3ccccc3c2n1,4.4%
12,CCOC(=O)C1CCCN(c2c(N3CCN(C4CCCCC4)CC3)c(=O)c2=O)C1 (stereo not drawn),-55.8%
13,S=c1[nH]nc(COc2ccccc2)n1/N=C/c1cccc(Br)c1,22.2%
14,O=C1NC(=O)C(CCc2ccncc2)(c2ccccc2)C(=O)N1,5.76%
15,CN(Cc1ccccc1)S(=O)(=O)c1ccc(Cl)c(C(=O)NCc2cccnc2)c1,-32.8%
16,COc1cc(CNCCN2CCOCC2)ccc1OCc1cccc(Cl)c1.Cl,-63.2%
17,CN(C(=O)COC(=O)CSc1cc(Cl)ccc1Cl)c1c(N)n(Cc2ccccc2)c(=O)[nH]c1=O,-0.021%
18,COc1cc(C(=O)NCc2cccnc2)ccc1OCC(=O)Nc1cccc(C(F)(F)F)c1,3.13%
